High-throughput results from PubChem BioAssay.
NOD2 RIPK2 PPI = NOD2-RIPK2 protein interaction inhibition. O43353. CHO BLA complementation NOD2-RIPK2, CCF4 ratio. inhibition, % at 4.98 µM. 360,000 tested, 0.38% active. AID 624267; in the data active = inhibition above about 21%;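 note: 0% = vehicle only and 100% = reference blocker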
Target sequence (O43353 whole entry, looked up): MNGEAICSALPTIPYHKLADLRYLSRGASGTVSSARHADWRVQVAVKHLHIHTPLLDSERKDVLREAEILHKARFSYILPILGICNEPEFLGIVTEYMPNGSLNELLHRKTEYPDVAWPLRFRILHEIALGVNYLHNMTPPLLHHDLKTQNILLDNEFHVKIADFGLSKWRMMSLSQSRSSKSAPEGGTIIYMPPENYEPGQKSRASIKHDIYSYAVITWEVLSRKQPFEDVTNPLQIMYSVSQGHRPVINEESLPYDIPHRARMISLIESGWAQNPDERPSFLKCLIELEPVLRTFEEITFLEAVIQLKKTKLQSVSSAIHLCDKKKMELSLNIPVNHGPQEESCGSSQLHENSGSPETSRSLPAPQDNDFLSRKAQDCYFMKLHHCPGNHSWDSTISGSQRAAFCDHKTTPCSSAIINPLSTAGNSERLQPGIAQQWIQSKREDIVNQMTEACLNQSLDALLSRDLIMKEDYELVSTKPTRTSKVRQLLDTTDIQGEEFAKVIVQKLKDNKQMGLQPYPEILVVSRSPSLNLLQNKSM
HSF1 activator = increases HSF-1 driven luciferase reporter signal. NIH3T3-HGL HSF-1 luciferase reporter, MG132, 8 h; 100% = twice DMSO control signal. activation, % at 9 µM. 300,000 tested, 1.7% active;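 active = mean replicate activation of at least 50% with a set share of replicates each reaching 50%; inconclusive = only one of those two conditions met; inactive = mean below 50% and too few replicates reaching it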;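 note: 0% = median of the neutral control wells and 100% = twice that signal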
TLR9-MyD88 block = blocks human TLR9 binding to MyD88; 340,000 tested, 0.21% active; Q9NR96+Q99836; CHO BLA complementation TLR9-MyD88, CCF4 FRET ratio; AID 504734; inhibition, % at 4.98 µM;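 active = inhibition above the mean over all tested compounds plus 3 SD, cut at about 21% in these data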;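 note: 0% = DMSO only wells and 100% = clavulanate BLA inhibitor control wells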
TLR4-MyD88 BLA = blocks binding of human TLR4 to MyD88; 200,000 tested, 0.18% active; HeLa CL3-4 TLR4/MyD88 BLA complementation, FRET ratio; inhibition, % at 8.4 µM; AID 861; in the data active = inhibition above about 25%;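 note: 0% = vehicle and 100% = reference inhibitor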
HSF1 inhib = HSF1 inhibition | NIH3T3-HGL HSE-luciferase, MG132-induced, luminescence 8 h; active compounds read low | activity change, negative = inhibition, % at 7.5 µM (by protocol) | 300,000 tested, 0.77% active;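 active = more than half of replicate wells show activity change below -50%, luminescence cut by over half; inconclusive = some wells, but at most half, below -50%; inactive = no replicate well below -50%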;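 note: luciferase reports HSF-1 transcriptional activity via heat shock element; 0% = median of DMSO wells and -100% = zero luminescence signal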
Active calls of the source: *; ? = inconclusive; nt = not tested or not shown. Most compounds without a hit are left out; they make up all but 2.4% or so of the library.

SMILES	NOD2 RIPK2 PPI	HSF1 activator	TLR9-MyD88 block	TLR4-MyD88 BLA	HSF1 inhib
CC(=O)c1ccc2c(c1)N(Cc1ccc3ccccc3c1)C(=O)C(C)S2 (stereo not drawn)	3	nt	nt	nt	nt
COc1cc(/C=C(/C(=O)c2cccs2)c2nc3ccccc3[nH]2)ccc1O	4	82*	3	1	60
O=C(Nc1ccc2c(c1)OCCO2)c1cc2ccccc2o1	-3	61*	3	-10	15
COc1ccccc1CNCC(c1ccccc1)c1ccccc1	-7	61*	-1	nt	25
CCOc1ccc(C2N(c3ccc(OC)cc3)C(=O)C3CCCN32)cc1OC (stereo not drawn)	-9	7	-10	-22	-1
O=C(NCc1ccccc1)NC(=O)c1ccccc1F	-2	13	6	nt	0
C[C@@H]1CCCCO[C@@H](CN(C)C(=O)Cc2ccccc2)[C@@H](C)CN([C@H](C)CO)C(=O)c2cc(NC(=O)C3CCCCC3)ccc2O1	-4	nt	-3	nt	nt
CCOC(=O)C1=CCC2C(=O)N(CC)C(=O)C12 (stereo not drawn)	-9	nt	nt	nt	nt
CCN(CC)c1ccc(C(=O)NNC(=O)CN2C(=O)NC(C)(c3ccccc3)C2=O)cc1 (stereo not drawn)	-8	nt	-7	nt	nt
C=Cc1cccc(NC(=O)COc2ccccc2)c1	0	57*	-7	10	23
COc1ccc(CNC[C@@H](CCCCN(C)Cc2ccc(OC)cc2)N2C[C@H](c3ccccc3)N(CCc3ccc(Cl)c(Cl)c3)C(=O)C2=O)cc1	29*	-4	9	4	8
CCN(CC)C(=S)SCC(=O)c1ccc(F)cc1	-4	66*	4	0	43
CSc1cc(-c2ccco2)oc1C(=O)c1ccco1	-2	51*	2	nt	21
CC(=O)Oc1ccc(Cl)cc1/C=C/c1ccc2ccccc2n1	8	60*	6	16	46
Cc1cc(C)nc(NC(=O)c2ccc(C)c([N+](=O)[O-])c2)n1	1	-81	-4	4	-72*
Cc1nc2scc(-c3ccc(Cl)cc3)c2c(=O)n1N	-3	94*	-3	3	68
Cc1cc(-c2ccc(C)c(S(=O)(=O)NCCC(C)N3CCCCCC3)c2)on1 (stereo not drawn)	4	-73	-6	nt	-67*
CCOC(=O)c1c(NC(=O)CSc2nc3ccccc3o2)sc(C)c1C	-9	144*	4	2	81
Cc1cccc(-c2noc(-c3ccccc3C(=O)NCc3ccco3)n2)c1	14	64*	5	nt	29
O=C1CN(C(=O)COC(=O)c2cc(Cl)ccc2[N+](=O)[O-])c2ccccc2N1	1	nt	-9	nt	nt
CN(CC(=O)Nc1ccccc1Br)C(=O)c1ccccc1OCc1ccccc1Cl	-5	nt	-4	nt	nt
CNC(=O)c1cc2c(ccc3ccccc32)o1	-7	58*	-5	-2	30
Cc1sc2nc(CSc3cccc(C(F)(F)F)c3)[nH]c(=O)c2c1C	-7	82*	1	-5	33
O=C(NCCCN1C(=O)c2ccccc2C1=O)OCc1ccccc1	-1	nt	-6	nt	nt
O=[N+]([O-])c1ccc(NS(=O)(=O)c2ccc(Cl)c(Cl)c2)cc1	8	nt	nt	nt	nt
SMILES	NOD2 RIPK2 PPI	HSF1 activator	TLR9-MyD88 block	TLR4-MyD88 BLA	HSF1 inhib
O=C(Cc1cccc(F)c1)Nc1ccc2c(c1)CCC2	-2	9	-5	nt	0
COC12CC(=O)C(C(C)=O)=C(O)C1(C)c1c(O)c(C)c(O)c(C(C)=O)c1O2 (stereo not drawn)	-15	nt	nt	nt	nt
COc1ccccc1N1CCN(C(=O)C(CC(C)C)NC(=O)C2CCCCC2)CC1 (stereo not drawn)	7	55*	-5	nt	18
CN(C)c1ccc(C2/C(=C(/O)c3ccc(Br)cc3)C(=O)C(=O)N2C)cc1 (stereo not drawn)	-2	-5	-2	nt	-6
Cc1ccc(-c2noc(-c3ccccc3C(=O)NCc3ccco3)n2)cc1	-15	10	11	nt	7
CC1(C)CC(=O)C(C2C3=C(CC(C)(C)CC3=O)Oc3ccccc32)=C(O)C1 (stereo not drawn)	-5	-6	1	-8	-5
